The list is not random: actives were taken first. Their share in the collection is about 4.8%.
DAX1 inh-1: inhibitors of human orphan nuclear receptor DAX1 (NR0B1); P51843; HEK293 Gal4-DAX1 luciferase reporter, luminescence; inhibition, % at 6.75 µM; 0.99% of 340,000 active; AID 504766;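 active means inhibition above the mean over all tested compounds plus 3 SD, cut at about 4.2% in these data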;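 further: inhibition shows as a rise in luminescence from relieved DAX1 repression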
Target sequence (P51843 207-470 limits assumed): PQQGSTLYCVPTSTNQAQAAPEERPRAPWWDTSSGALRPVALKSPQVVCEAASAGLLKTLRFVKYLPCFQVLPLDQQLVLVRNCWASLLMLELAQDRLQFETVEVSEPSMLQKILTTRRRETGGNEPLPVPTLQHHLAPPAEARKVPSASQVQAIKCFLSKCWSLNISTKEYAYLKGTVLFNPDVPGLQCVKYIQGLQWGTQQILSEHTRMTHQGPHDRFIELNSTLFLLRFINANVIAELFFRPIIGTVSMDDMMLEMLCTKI
hcDAF-12 act: H. contortus DAF-12 activation, primary screen; HEK293 hcDAF-12 lit1-tk-luc reporter, luminescence; 0% DMSO, 100% Δ7-dafachronic acid; activation, % at 6.8 µM; 1.4% of 370,000 active;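 active means activation above the mean of all tested compounds plus 3 SD, cut at about 5.5% in these data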
hgDAF-12 ag: hgDAF-12 agonism, primary luciferase screen | HEK293 GAL4-hgDAF12 UAS-luciferase reporter, agonist luminescence; normalized to butyrate control | AID 687014 | activation, % at 6.8 µM | 1.8% of 370,000 active;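 active means activation above a cutoff set at the mean of all screened compounds plus 3 SD, cut at about 10% in these data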
ssDAF-12 act: activates DAF-12 receptor from parasite S. stercoralis. HEK293 ssDAF-12/GRIP1 lit1-tk-luc reporter, luminescence; % of 3 µM dafachronic acid response. activation, % at 6.8 µM. 1% of 370,000 active. AID 652126;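 active means activation above the mean over all tested compounds plus 3 SD, cut at about 0.9% in these data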
SMARCA2 activ: SMARCA2 function activation, primary screen. MG213 cells, MMTV-luciferase reporter, dexamethasone, overnight. activation, % at 9.1 µM. 1% of 370,000 active. AID 652017; in the data active means activation above about 7.8%
DAX1 inh-2: inhibitors of DAX1 repression of SF-1 activated StAR promoter; 1.1% of 370,000 active; inhibition, % at 6.8 µM; HEK293T StAR-luciferase reporter, SF-1/DAX-1 repression relief; AID 652010;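 active means inhibition above the mean over all tested compounds plus 3 SD, cut at about 3.6% in these data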;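 further: higher inhibition means more luminescence from relief of DAX-1 repression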
SMARCA2 act conf: SMARCA2 activation, confirmation screen; shares compounds with SMARCA2 activ; MG213 cells, MMTV-luciferase with dexamethasone, luminescence, overnight; MG213 cells expressing E1A, Rb sequestered; DMSO wells 0%, reference activator 100%; activation, % at 9.1 µM; 30% of 3,500 active; AID 652260;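 active means activation above its plate's cutoff, the mean activation of tested wells plus 3 SD, cut at about 7.9% in these data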
GAL4-VP16 Luc: GAL4-VP16 reporter activation counter-screen; shares compounds with SMARCA2 activ; HEK293 GAL4-VP16 pG5luc reporter, luciferase luminescence; scaled: DMSO wells 0%, SAHA wells 100%; activation, % at 9.1 µM; 41% of 3,500 active;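 active means activation above the solvent-only control well mean plus 3 SD, averaged across control plates, cut at about 5.2% in these data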
LXR ag: LXR-beta agonism as hcDAF-12 counter-screen; HEK293 Gal4-LXR tk-luc reporter, luminescence, 24 h; normalized: DMSO 0%, positive control 100%; activation, % at 6.8 µM; 3,400 tested, under 10 active; shares compounds with hcDAF-12 act;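 active means mean percent activation of the reporter above a cutoff set as the average over tested compounds plus their standard deviation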
Target sequence (P55055 whole entry, looked up, the tested form may be a part): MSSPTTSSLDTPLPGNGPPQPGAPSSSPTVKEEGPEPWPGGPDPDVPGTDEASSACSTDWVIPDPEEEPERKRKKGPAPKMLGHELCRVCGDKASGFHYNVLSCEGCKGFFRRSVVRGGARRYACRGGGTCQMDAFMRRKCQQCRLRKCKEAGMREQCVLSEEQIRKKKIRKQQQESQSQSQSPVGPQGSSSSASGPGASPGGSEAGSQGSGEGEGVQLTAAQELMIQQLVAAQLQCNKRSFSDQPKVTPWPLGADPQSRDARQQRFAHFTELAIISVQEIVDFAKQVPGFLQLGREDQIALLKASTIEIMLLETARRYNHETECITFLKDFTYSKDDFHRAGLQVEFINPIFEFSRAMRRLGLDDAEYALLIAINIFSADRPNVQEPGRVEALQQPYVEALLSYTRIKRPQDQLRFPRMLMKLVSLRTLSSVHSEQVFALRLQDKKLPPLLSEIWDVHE
hcDAF12 conf: hcDAF-12 agonism, confirmation assay. shares compounds with hcDAF-12 act. HEK293 hcDAF-12 lit1-tk-luc reporter, luminescence; % of Δ7-dafachronic acid response. activation, % at 6.8 µM. 61% of 3,400 active. AID 743032;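 active means mean activation across triplicate tests above the threshold derived from the earlier primary screen, cut at about 5.5% in these data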
hgDAF12 conf: confirmation of H. glycines DAF-12 agonists; shares compounds with hgDAF-12 ag; HEK293 GAL4-hgDAF12 luciferase reporter, agonist mode; percent of butyrate response; activation, % at 6.8 µM; 80% of 3,300 active; AID 743050;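 active means mean activation over triplicate wells above the hit cutoff derived from the earlier primary screen, cut at about 11% in these data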
LXR ag 2: activates human LXR-beta, counter-screen for DAF-12 agonists. shares compounds with hgDAF-12 ag. HEK293 Gal4-LXR luciferase reporter, 24 h. activation, % at 6.8 µM. 3,300 tested, under 10 active. AID 743051;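 active means mean activation of the triplicate above a set limit carried over from the primary screen, none filed active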
Numbers stand for hits; n = inactive; x = not tested or not shown.

SMILES	DAX1 inh-1	hcDAF-12 act	hgDAF-12 ag	ssDAF-12 act	SMARCA2 activ	DAX1 inh-2	LXR ag	hcDAF12 conf	others
COc1ccc(-c2cc(C(F)(F)F)n3nc(C(=O)Nc4c(C)n(C)n(-c5ccccc5)c4=O)c(Cl)c3n2)cc1	n	n	n	n	n	n	x	x
COc1ccc(-c2c(C#N)c(N)n(N)c(=O)c2C#N)cc1Cl	n	n	n	n	n	n	x	x
Cc1cc(OCC(=O)N(C)C2CCCCC2)ccc1Cl	n	n	17.4	n	10.1	3.6	x	x	SMARCA2 act conf=n;GAL4-VP16 Luc=16.8;hgDAF12 conf=n;LXR ag 2=n
O=C(/C=C/c1ccccc1)c1c[nH]c2ccccc12	4.3	12	20	3.8	n	n	n	8.3	hgDAF12 conf=19;LXR ag 2=n
O=C(Nc1cnc2ccccn2c1=O)c1ccc(Cl)cc1Cl	n	n	16.5	n	9.0	4.4	x	x	SMARCA2 act conf=n;GAL4-VP16 Luc=n;hgDAF12 conf=n;LXR ag 2=n
CC(=O)Nc1sc2c(c1-c1nc3ccccc3s1)CN(C(C)C)C2	x	n	n	n	x	x	x	x
C=CCNc1nc(NCc2ccc(N(C)C)cc2)c2sc(-c3ccccc3)cc2n1	x	n	14.6	n	10.1	4.5	x	x	SMARCA2 act conf=11.0;GAL4-VP16 Luc=10.8;hgDAF12 conf=n;LXR ag 2=n
COc1ccc2c(c1)c(=O)c(C(=O)c1ccc(C)cc1)cn2CC(=O)Nc1ccc(F)cc1	n	n	n	n	n	n	x	x
O=C(COc1ccc(F)cc1)Nc1nnc(-c2ccncc2)s1	n	n	n	n	n	n	x	x
CCOC(=O)c1n[nH]c2ccccc12	n	n	n	n	n	n	x	x
Cc1ccc(-c2onc3ccc(C(=O)O)cc23)cc1	n	9.4	19	1.0	n	n	n	8.7	hgDAF12 conf=23;LXR ag 2=n
O=c1c(-c2ccc(O)cc2)coc2cc(O)cc(O)c12	4.2	n	16.6	n	9.0	n	x	x	SMARCA2 act conf=13.7;GAL4-VP16 Luc=10.6;hgDAF12 conf=n;LXR ag 2=n
N#CC1=C(N)Oc2c(oc(CO)cc2=O)C1c1ccsc1 (stereo not given)	n	n	n	n	n	n	x	x
Cc1nn(-c2ccc3ccccc3c2)c(=O)c2ccccc12	n	12	16	1.7	n	n	n	8.5	hgDAF12 conf=15;LXR ag 2=n
O=C(CC(=O)c1cccs1)c1ccncc1	n	n	25	n	10	3.7	x	x	SMARCA2 act conf=n;GAL4-VP16 Luc=n;hgDAF12 conf=n;LXR ag 2=n
CC(NC(=O)CNC(=O)c1ccc2c(c1)OCO2)c1ccc(S(N)(=O)=O)cc1 (stereo not given)	n	n	n	n	n	n	x	x
Cc1csc(NC(=O)CCCc2cccs2)n1	n	n	n	n	n	n	x	x
CC(=O)Nc1sc2c(c1-c1nc3ccccc3s1)CCCN(C(C)C)C2	x	42	24	7.3	x	x	n	21	hgDAF12 conf=n;LXR ag 2=n
O=C(CCCl)NC1CCCCN(Cc2ccc(OC(F)(F)F)cc2)C1=O (stereo not given)	x	n	n	n	n	n	x	x
COc1cc(/C=N/O)ccc1OCc1ccc(Cl)cc1	x	7.9	18.8	n	16.7	4.0	n	5.7	SMARCA2 act conf=12.4;GAL4-VP16 Luc=8.7;hgDAF12 conf=15.3;LXR ag 2=n
CCC(C)(C)NC(=O)C(c1ccncc1)N(Cc1cccs1)C(=O)Cn1nnc2ccccc21 (stereo not given)	n	n	n	n	n	n	x	x
CN(C)c1ccc(N=Nc2cccc3ccoc23)cc1	6.5	16	19	1.6	9.8	n	n	9.0	SMARCA2 act conf=n;GAL4-VP16 Luc=11;hgDAF12 conf=20;LXR ag 2=n
Cc1[nH]c2ccccc2c1C(=O)C(=O)NCCC1=CCCCC1	n	n	n	n	n	n	x	x
O=C(CNC(=O)c1cccs1)c1ccc(Cl)cc1	n	n	14.7	n	8.8	n	x	x	SMARCA2 act conf=10.2;GAL4-VP16 Luc=11.8;hgDAF12 conf=16.5;LXR ag 2=n
O=C(CNC(=O)c1ccccc1F)c1ccccc1	n	7.0	16.6	1.1	10.4	n	n	n	SMARCA2 act conf=n;GAL4-VP16 Luc=9.6;hgDAF12 conf=13.9;LXR ag 2=n
SMILES	DAX1 inh-1	hcDAF-12 act	hgDAF-12 ag	ssDAF-12 act	SMARCA2 activ	DAX1 inh-2	LXR ag	hcDAF12 conf	others
Cc1c(C(=O)Nc2ccc3c(c2)OCO3)oc2ccccc12	n	16	18	2.8	9.7	n	n	16	SMARCA2 act conf=n;GAL4-VP16 Luc=11;hgDAF12 conf=21;LXR ag 2=n
Cc1ccc(C)c(NC(=S)c2ccc3ccccc3n2)c1	n	22	17	2.0	8.5	n	n	15	SMARCA2 act conf=n;GAL4-VP16 Luc=10;hgDAF12 conf=17;LXR ag 2=n
CC(=O)c1ccc(-c2cnc3c(NC=O)cc(-c4ccc(N5CCN(C)CC5)cc4)cn23)cc1	x	n	17	n	12	n	x	x	SMARCA2 act conf=16;GAL4-VP16 Luc=n;hgDAF12 conf=n;LXR ag 2=n
CCOC(=O)N1CCC(NC(=O)c2cc(C(=O)NC3CCN(Cc4ccccc4)CC3)ccc2CO)CC1	n	n	n	n	n	n	x	x
Cc1ccnc(SCc2cn3c(C)cc(C)nc3n2)n1	n	n	n	n	n	n	x	x
CCc1ccc(NC(=O)COc2ccc(F)cc2C(=O)c2cnn(-c3ccccc3)c2)cc1	n	12	18	n	n	n	n	7.8	hgDAF12 conf=n;LXR ag 2=n
C/C(=N\NC(=O)c1ccc(Cl)cc1)c1cccs1	n	n	15.3	1.8	8.4	4.4	x	x	SMARCA2 act conf=20.4;GAL4-VP16 Luc=13.6;hgDAF12 conf=18.4;LXR ag 2=n
C/C(=N\NC(=O)c1ccn(C)n1)c1cccc(NC(=O)c2ccc(C)s2)c1	n	n	14.5	n	15.6	n	x	x	SMARCA2 act conf=8.0;GAL4-VP16 Luc=6.0;hgDAF12 conf=n;LXR ag 2=n
COc1ccc2c(CC(=O)Nc3ncc(C)s3)coc2c1	n	n	18.4	n	29.4	n	x	x	SMARCA2 act conf=42.2;GAL4-VP16 Luc=n;hgDAF12 conf=18.0;LXR ag 2=n
COc1ccc(NC(=O)CCC(=O)c2cccs2)c(OC)c1	n	x	x	x	x	x	x	x
c1ccc(CSc2ccc(-c3ccco3)nn2)cc1	n	n	15.2	n	10.2	n	x	x	SMARCA2 act conf=8.3;GAL4-VP16 Luc=8.5;hgDAF12 conf=14.8;LXR ag 2=n
COc1cccc(/C=C/C(=O)NNC(=O)c2ccncc2)c1OC	n	n	n	n	n	n	x	x
CN(C)c1ccc(C=C2C=C(c3ccccc3)OC2=O)cc1	n	n	n	n	n	n	x	x
C/C(CC(=O)Nc1ccc(Cl)cc1C(F)(F)F)=N\NC(=O)c1cccs1	8.6	n	14.1	n	10.0	n	x	x	SMARCA2 act conf=n;GAL4-VP16 Luc=n;hgDAF12 conf=n;LXR ag 2=n
CCOc1cc(C(=O)N/N=C/c2cn(-c3ccccc3)nc2-c2cc3ccccc3o2)cc(OCC)c1OCC	n	7.9	n	n	n	n	n	5.8
Cc1ccc(N=Nc2c(N)n[nH]c2N)cc1	n	n	n	n	n	n	x	x
CCOC(=O)C(NC(=O)c1ccc(OC)cc1)(N1CCOCC1)C(F)(F)F (stereo not given)	n	n	n	n	n	n	x	x
C/C(=N\NC(=O)c1cccs1)c1ccncc1	n	n	14.8	n	9.5	n	x	x	SMARCA2 act conf=n;GAL4-VP16 Luc=n;hgDAF12 conf=n;LXR ag 2=n
